DT40 TDP1 no CPT: qHTS for Inhibitors of human tyrosyl-DNA phosphodiesterase 1 (TDP1): qHTS in cells in absence of CPT. AID 686978, 2013. DT40 Tdp1-/- hTDP1 cells, no CPT, ATP luminescence, 48 h. 420,000 compounds, 15% hits. Potency, µM (doses to about 46.2 µM), without a hit: at the top dose activity change, negative = growth inhibition, usual class: inhibitors; note: potency is the fitted concentration of half-maximal effect; % is set by controls: 0 for no effect and ±100 for the full control effect; nearly all actives have a fitted effect of over 55% in size
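Luminescent ATP content (CellTiter-Glo) served as the growth readout. Knockout chicken DT40 cells expressing human TDP1 were exposed to compounds without camptothecin for a minimum 48 hr at 37 °C.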
TGFb inhibitor: blocks TGF-b signaling | HepG2 CAGA-GFP TGF-b/SMAD3 reporter, GFP fluorescence, 18 h; TGF-beta stimulated, 500 pg/mL final | Potency, µM (doses to about 46.1 µM), inactives show at the top dose activity, negative = inhibition, usual class: inhibitors | 410,000 compounds, 1.2% hits; note: potency is the fitted concentration of half-maximal effect; % is set by controls: 0 for no effect and ±100 for the full control effect; nearly all actives have a fitted effect of over 65% in size
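First, reporter cells (HEPG2 CAGA-GFP) rested 2 h at 37 degrees C. Next, compounds were pinned in and TGF-beta added to 500 pg/mL final. After 18 h, GFP was imaged per cell and summed per well.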
IL1B secr inh: inhibitors of inflammasome signaling (IL-1 beta secretion) | THP-1 LPS/ATP IL-1B secretion, AlphaLISA, 16 h; active compounds read low | 360,000 compounds, 4.7% hits | activity change, % at 57.5 µM; in the data active = activity change below about -50%; inconclusive = mostly about -30% to -49%; note: % is set by controls: 0 for no effect and ±100 for the full control effect
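THP-1 cells pretreated 1 hr with compounds (up to 57.5 uM final), then stimulated with LPS (250 ng/mL final) plus ATP (1.25 mM final); secreted IL-1B measured by AlphaLISA after 16 hr, decreased signal indicating inhibition.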
DT40 TDP1 CPT: DT40-hTDP1 cell growth loss with CPT. Potency, µM (top dose mostly 46.2 µM), for the others: top-dose activity change, negative = growth inhibition, usual class: inhibitors. AID 686979. 420,000 compounds, 12% hits. chicken DT40 Tdp1-/-;hTDP1 cells + 20 nM CPT, ATP luminescence, 48 h; note: potency is the fitted concentration of half-maximal effect; % is set by controls: 0 for no effect and ±100 for the full control effect; nearly all actives have a fitted effect of over 55% in size
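Chicken DT40 Tdp1-/- cells complemented with human TDP1, 400 cells/well, exposed to compounds plus 20 nM camptothecin for at least 48 h at 37 C; viability read as ATP content by CellTiter-Glo luminescence.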
S-ASM inh: human S-ASM enzyme inhibition | Potency, µM (top dose mostly 57.5 µM), without a hit: at the top dose activity change, negative = inhibition, most hits filed as inhibitors | 340,000 compounds, 0.006% hits | P17405 | placental ASM, HMU-PC fluorogenic substrate, 60 min; note: potency is the fitted concentration of half-maximal effect
Target sequence (P17405 47-631 limits assumed): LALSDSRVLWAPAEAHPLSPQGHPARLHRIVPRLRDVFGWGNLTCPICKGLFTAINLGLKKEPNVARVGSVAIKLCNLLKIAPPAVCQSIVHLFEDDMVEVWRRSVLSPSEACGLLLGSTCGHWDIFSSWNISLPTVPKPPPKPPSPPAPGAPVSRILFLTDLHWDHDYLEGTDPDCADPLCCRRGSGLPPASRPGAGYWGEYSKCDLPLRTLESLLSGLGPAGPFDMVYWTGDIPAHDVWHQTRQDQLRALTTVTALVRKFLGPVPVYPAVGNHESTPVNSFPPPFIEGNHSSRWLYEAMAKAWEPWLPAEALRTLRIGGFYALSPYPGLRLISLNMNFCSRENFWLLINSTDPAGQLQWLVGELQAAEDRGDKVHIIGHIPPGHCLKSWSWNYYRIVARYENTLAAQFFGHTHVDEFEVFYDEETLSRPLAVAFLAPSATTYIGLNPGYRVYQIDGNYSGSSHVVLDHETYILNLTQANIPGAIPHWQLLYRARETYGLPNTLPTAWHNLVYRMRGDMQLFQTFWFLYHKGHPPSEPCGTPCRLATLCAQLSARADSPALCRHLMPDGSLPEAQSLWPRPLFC
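HMU-PC0 cleavage (9 uM final) by human placental ASM, 60 min at 37 °C following 10 min compound exposure at RT; stopped at pH 10, fluorescence Ex 386/Em 447 nm.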
HepG2 tox: kills HepG2 cells in TGF-b inhibitor counter-screen; HepG2 CAGA-GFP viability, ATP luminescence, 18 h; Potency, µM (top dose mostly 46.1 µM), for inactives: at the top dose activity change, negative = cytotoxicity, most hits filed as cytotoxic; 410,000 compounds, 0.76% hits; note: potency is the fitted concentration of half-maximal effect
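CellTiter-Glo luminescence gave cytotoxicity after 18 hours at 37 degrees C. The cells were HepG2 CAGA-GFP in 1% FBS DMEM, stimulated with 500 pg/mL TGF-beta after compound addition. %Activity was normalised to no-cell wells (complete cell-killing) and DMSO (no toxicity), and curves were fitted and classified.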
* hit, by the source's call; ? = inconclusive; . = no result shown. Shown are actives, neighbours in structure and some others; about 19% of the full set was active somewhere. Unless noted, calls come from the whole dose curve; as a rule, active = well fitted curve in the direction sought with a large enough effect; inconclusive = small, poorly fitted or top-dose-only effect, or another doubt; inactive = no such curve, though single readings can be large; an effect the other way counts as inactive or inconclusive.

SMILES | DT40 TDP1 no CPT | TGFb inhibitor | IL1B secr inh | DT40 TDP1 CPT | S-ASM inh | HepG2 tox
O=C(Nc1nnc(-c2ccc(F)cc2)o1)c1ccc(S(=O)(=O)N2CCOCC2)cc1 | 2.91µM* | -2.8% | 64.1 | 3.26µM* | 1.0% | -37.7%
CC(C)OCCCn1c(SC(C)C(=O)NC2CC2)nc2ccccc2c1=O (stereo unspecified) | -29.1% | 21.9% | -9.1 | 0.4% | 1.1% | -1.0%
CN(C)C(=O)c1c(NC(=O)c2ccco2)sc2c1CCCCC2 | -4.8% | -5.7% | 16.6 | ? | 0.0% | -1.1%
O=C(C[n+]1cccc(Br)c1)c1ccc2ccccc2c1 | -98.8% | -15.8% | . | -107.2% | . | -2.2%
COCCN(C(=O)COC(=O)CSc1ccc2ccccc2c1)c1c(N)n(Cc2ccccc2)c(=O)[nH]c1=O | 1.4% | 0.1% | 13.5 | -1.7% | 0.1% | -2.3%
COc1ccc(NC(=O)c2cnc(C)cn2)cc1-n1cnnn1 | -12.6% | 6.0% | 16.0 | -14.4% | 4.9% | -13.2%
COc1ccc(-c2nc3c(c(SCC(=O)Nc4ccccc4F)n2)Cc2cc(C)ccc2O3)cc1 | -8.8% | -0.7% | . | -0.2% | . | -14.8%
COc1ccc(N=C2SC(CC(=O)Nc3ccccc3OC)C(=O)N2Cc2ccco2)cc1 (stereo unspecified) | ? | 13.5% | -1.1 | ? | -3.1% | 0.5%
O=[N+]([O-])c1cccc(-c2ccc(/C=N/NC(=S)NCc3ccco3)o2)c1 | 16.4µM* | -19.8% | -10.6 | 23.1µM* | -0.9% | -31.7%
Cc1ccccc1CNC(=O)c1ccc2nc(N3CCOCC3)sc2c1 | ? | -14.2% | 9.0 | ? | -0.8% | -26.0%
O=C(Nc1ccccc1F)c1cc(S(=O)(=O)N2CCOCC2)ccc1N1CCOCC1 | -20.4% | ? | -13.5 | -7.7% | -1.3% | 5.6%
CCOc1ccc(-c2ncncc2-c2ccccc2OC)c(O)c1 | 23.1µM* | 3.8% | 16.8 | 13µM* | -0.5% | 1.8%
CC(C)CCN1C(=O)c2ccccc2C1c1nnnn1-c1ccc2c(c1)OCCO2 (stereo unspecified) | 16.4µM* | . | -4.2 | 23.1µM* | . | .
Cc1ccccc1-c1nc(CS(=O)(=O)CC(=O)NC2CCCC2)c(C)o1 | -20.0% | -16.6% | 13.0 | 2.5% | -1.1% | -11.1%
COCCNC(=O)CN1CCC(NC(=O)c2ccco2)CC1 | 4.4% | 12.7% | -9.9 | -8.9% | 1.9% | -1.6%
CCOC(=O)N1CCC(NS(=O)(=O)c2cc3c(cc2Cl)NC(=O)CO3)CC1 | 23.1µM* | 7.8% | 27.4 | 18.4µM* | -2.4% | -24.5%
NCCCn1c(C(=O)c2ccc(Cl)cc2)c2ccc([N+](=O)[O-])cc2[n+]1[O-] | 4.11µM* | 10µM* | -60.1* | 4.11µM* | -7.8% | -31.9%
CCOc1ccc(-c2cc(C(=O)N3CCN(C)CC3)c3ccccc3n2)cc1 | ? | -3.7% | -2.8 | ? | 38.7% | -9.3%
Nc1cc(C(=O)O)c(N)c2c1C(=O)c1ccccc1C2=O | ? | ? | 0.0 | 16.4µM* | -1.4% | -10.9%
Cc1cc2oc(C(=O)Nc3sc4c(c3C(=O)NCc3ccccc3)CCCC4)cc(=O)c2cc1C | 0.7% | 25.6% | . | 3.3% | . | 0.8%
CN1C(N)=NC(=O)/C1=C/c1ccccc1F | -4.0% | -26.3% | -4.5 | 10.4% | -0.8% | 3.4%
O=C1c2cccc3c([N+](=O)[O-])ccc(c23)C(=O)N1Cc1cccnc1 | 4.61µM* | ? | -101.0* | 3.66µM* | -5.0% | -17.2%
Cc1cc(NC(=S)N(CCN2CCOCC2)Cc2ccccc2F)ccc1Cl | 18.4µM* | ? | -58.5* | ? | 5.9% | 13.3%

Assay outcomes as filed in PubChem BioAssay.
